# Compounds with a hit are over-represented: about 2.6% of the library has one in this group of screens.
# MCL1 BIM primary = inhibitors of MCL1 binding to BIM-BH3, primary screen, biochemical, fluorescence polarization | Induced myeloid leukemia cell differentiation protein Mcl-1 (Homo sapiens), Q07820 | GST-MCL1 / FITC-Bim-BH3 fluorescence polarization | inhibition, % at 10.9 µM | actives 0.68% (n = 320,000) | AID 2057, 2009;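 active = inhibition above the mean inhibition of all tested compounds plus 3 SD, set per campaign, cut at about 40% in these data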;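 also: 0% = DMSO wells and 100% = unlabeled Bim-BH3 peptide control; higher means more loss of mP so more displacement of Bim peptide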
# Target sequence (Q07820 whole entry, looked up): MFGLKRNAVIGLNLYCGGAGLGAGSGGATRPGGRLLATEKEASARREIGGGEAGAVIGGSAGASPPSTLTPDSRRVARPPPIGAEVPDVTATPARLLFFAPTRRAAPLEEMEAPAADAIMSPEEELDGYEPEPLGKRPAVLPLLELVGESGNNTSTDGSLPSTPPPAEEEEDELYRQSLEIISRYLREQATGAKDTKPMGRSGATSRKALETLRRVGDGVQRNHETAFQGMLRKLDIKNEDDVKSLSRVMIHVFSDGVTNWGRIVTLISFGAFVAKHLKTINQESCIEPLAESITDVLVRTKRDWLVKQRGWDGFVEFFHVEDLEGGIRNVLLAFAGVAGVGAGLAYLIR
# 14-3-3 Bad inh = inhibitors of 14-3-3 zeta/Bad binding, primary screen, biochemical, TR-FRET, bovine 14-3-3 zeta; TR-FRET 14-3-3zeta/Dy647-pBad peptide displacement, 1 h; inhibition, % at 21.7 µM; actives 0.71% (n = 220,000);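 active = inhibition above about 70%, limit read from the data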;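 also: 0% = full 14-3-3 plus peptide FRET controls and 100% = background without 14-3-3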
# Target sequence (P63103 whole entry, looked up): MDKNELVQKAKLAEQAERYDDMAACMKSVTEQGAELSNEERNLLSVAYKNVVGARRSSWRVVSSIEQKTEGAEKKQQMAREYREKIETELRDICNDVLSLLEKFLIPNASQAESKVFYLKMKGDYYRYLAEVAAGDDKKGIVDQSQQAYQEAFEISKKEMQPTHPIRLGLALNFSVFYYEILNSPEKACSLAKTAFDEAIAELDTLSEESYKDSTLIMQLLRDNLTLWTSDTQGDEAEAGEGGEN
# Mcl-1 Bim block = inhibitors of Bim peptide binding to Mcl-1, primary screen, biochemical, bead-based flow cytometry, multiplex; AID 1009, 2008; Bim peptide-Mcl-1 binding; inhibition, % at 10 µM; actives 0.1% (n = 190,000); in the data active = inhibition above about 40%;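 also: 0% = no compound tracer wells and 100% = peptide blocker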
# eIF4E-4G inh = eIF4E–eIF4G protein interaction inhibitors, primary screen, biochemical, uHTS, TR-FRET, eIF4GI fragment; Eukaryotic translation initiation factor 4E (Mus musculus) + Eukaryotic translation …; TR-FRET eIF4E-eIF4GI(517-606) binding, 2 h; inhibition, % at 21.7 µM; actives 0.37% (n = 220,000);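 active = inhibition above about 30%, limit read from the data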;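 also: 0% = full FRET control wells and 100% = background wells lacking eIF4GI fragment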
# Mcl1 Bid PPI = Mcl-1/Bid binding inhibitors, primary screen, biochemical, TR-FRET, 1536-well; TR-FRET Mcl-1/Bid-Dy647 peptide binding; actives 0.97% (n = 220,000); Induced myeloid leukemia cell differentiation protein Mcl-1 (Homo sapiens), Q07820; AID 1021, 2008; inhibition, % at 21.7 µM;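 active = compounds that cut the binding signal by more than half at the single screening dose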;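 also: His-tagged Mcl-1 with europium anti-His antibody binding Bid BH3 peptide; 0% = Mcl-1 plus peptide wells and 100% = peptide-only wells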
# Mcl1 Noxa PPI = Mcl-1/Noxa binding inhibitors, primary screen, biochemical, TR-FRET, 1536-well; Induced myeloid leukemia cell differentiation protein Mcl-1 (Homo sapiens), Q07820; TR-FRET Mcl-1/Noxa peptide binding, 2 h; inhibition, % at 21.7 µM; actives 1.5% (n = 220,000); AID 1022, 2008;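 active = compounds that cut the protein-peptide binding signal by more than 50% relative to plate controls in a single-dose test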;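 also: His-tagged Mcl-1 with rhodamine Noxa BH3 peptide and terbium anti-His antibody; 0% = Mcl-1 plus Noxa peptide wells and 100% = peptide-only wells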
# Active calls of the source: *; x = no result given.
SMILES,MCL1 BIM primary,14-3-3 Bad inh,Mcl-1 Bim block,eIF4E-4G inh,Mcl1 Bid PPI,Mcl1 Noxa PPI
CNC(=O)Oc1ccc(N(C)C)cc1C(C)C,-3,0,x,4,-19,-12
CCCN(CC1CC1)CC(O)c1ccccc1 (stereo not given),2,x,x,x,x,x
Cc1ccnc(NS(=O)(=O)c2ccc(N=Cc3c(O)n(C)c(=O)n(C)c3=O)cc2)n1,-33,-9,3,-2,-35,15
CC(C)CCNC(=O)c1c(N)n(Cc2ccc3c(c2)OCO3)c2nc3ccccc3nc12,5,-12,4,-45,26,30
CCn1nc(-c2ccccc2)nc2c(=O)n(C)c(=O)nc1-2,148*,15,5,2,-20,-9
CCCOP(=O)(OCCC)C(NC(=O)c1ccccc1)=C(Cl)Cl,4,2,0,0,91*,-8
CCn1c(O)c(C(c2ccccn2)c2c(O)n(CC)c(=S)[nH]c2=O)c(=O)[nH]c1=S,15,73*,0,4,4,-2
CSc1ncc(/C=C2/C(=O)NC(=O)N(c3ccc(C(C)C)cc3)C2=O)cn1,4,0,-2,10,-31,39
CC(=O)c1cccc(NC(=O)N2C[C@H]3C[C@@H](C2)c2cccc(=O)n2C3)c1,-4,x,x,x,x,x
COC(=O)C1=C(c2cc3ccccc3s2)C[C@@H]2CC[C@H]1N2C(=O)NC1CCCCC1,6,x,x,x,x,x
O=C1Nc2ccccc2C1Cc1nc2ccccc2c(=O)n1-c1ccccc1 (stereo not given),-1,10,x,2,54*,27
CC(C)CNC(=O)c1c(N)n(Cc2ccco2)c2nc3ccccc3nc12,23,-4,1,4,33,87*
CCN1CCN(Cc2cc(Br)ccc2O)CC1,4,41,0,0,8,28
CCN1C[C@@]2(COC)C3[C@@H](OC)[C@H]4[C@@H]1[C@@]3(C1C[C@@]3(O)[C@H](OC(=O)c5ccccc5)C1[C@]4(OC(C)=O)[C@@H](O)[C@H]3OC)[C@@H](OC)C[C@H]2O (stereo not given in full),-4,x,x,x,x,x
CC(=O)OC1=CC[C@H]2[C@@H]3CC[C@H]4C[C@H](OC(C)=O)[C@@H](OC(C)=O)C[C@]4(C)[C@H]3CC[C@]12C,3,x,x,x,x,x
COc1ccc(CCNC(=O)COC(=O)Cc2ccccc2)cc1,-27,-5,-7,1,78*,7
CN(C=O)CP(=O)(O)CN(C)C=O,2,-1,-2,-7,60*,6
Cc1nc2c(=O)n(C)c(=O)nc-2n(C)n1,-2,-10,2,2,-9,-10
Cc1ccc(CN(Cc2ccccc2)C(=S)NCC(=O)N2CCC3(CC2)OCCO3)o1,12,-5,2,80*,-34,0
CN1C2CCC1C(COC(=O)c1ccccc1)C(O)C2 (stereo not given),5,91*,x,-2,0,10
c1cncc(C2CCCCN2)c1 (stereo not given),18,1,x,8,61*,14
CCCCCn1c(=O)c(C(=O)NC(C)c2ccccc2)c(O)c2ccccc21 (stereo not given),5,x,x,x,x,x
CC(C)c1ccc(N2C(=O)NC(=O)/C(=C/c3cnc(-c4ccccc4)nc3)C2=O)cc1,2,10,-4,6,-8,61*
CCN(CC)c1ccc(CN2CC=C(c3ccc(F)cc3)CC2)cc1,4,77*,0,3,-10,28
O=C1NC(=O)N(Cc2ccco2)C(=O)/C1=C/C=C/c1ccco1,-7,27,x,7,-52,52*
SMILES,MCL1 BIM primary,14-3-3 Bad inh,Mcl-1 Bim block,eIF4E-4G inh,Mcl1 Bid PPI,Mcl1 Noxa PPI
OC[C@@H](O)CCl,6,x,x,x,x,x
O=C1NC(=O)N(Cc2ccccc2)C(=O)/C1=C\C=C\c1ccco1,-55,-9,0,20,-53,20
Cc1ccc(-n2nc(C)cc2NC(=O)COc2cc(C)cc3oc(=O)c4c(c23)CCC4)cc1,0,4,-1,2,6,106*
CC[C@@H](C(N)=O)N1CCCC1=O,3,4,0,98*,5,17
COC(=O)C1=C(c2ccc(Cl)c(C(F)(F)F)c2)C[C@@H]2CC[C@H]1N2C(=O)NCc1ccco1,2,x,x,x,x,x
Cc1cc(Oc2cc(NN3CCCCC3)c([N+](=O)[O-])cc2[N+](=O)[O-])ccc1[N+](=O)[O-],12,x,x,x,x,x
O=C1NC(=O)N(Cc2ccccc2)C(=O)/C1=C/c1cnc(-c2ccccc2)nc1,0,4,-3,1,-17,51*
CCCNC(=O)c1c(N)n(Cc2ccc3c(c2)OCO3)c2nc3ccccc3nc12,12,-8,1,-4,-22,56*
Cc1ccc(-c2nc(CS(=O)CC(=O)N3CCC4(CC3)OCCO4)c(C)o2)cc1 (stereo not given),-2,-3,2,3,85*,-22
Fc1ccc2c(c1)nnn2C1CCN(Cc2nnnn2CCc2ccccc2)CC1,6,76*,-3,-12,-18,10
CC(=O)Cc1c[nH]c2ccccc12,-1,-6,x,97*,-44,-9
CCCNC(=O)c1c(N)n(Cc2ccco2)c2nc3ccccc3nc12,31,4,2,-2,17,38
CCC1(c2ccccc2)C(=O)N(COC)C(=O)N(COC)C1=O,2,4,1,9,13,52*
O=C1c2ccccc2C(=O)N1Cc1nc2ccccc2c(=O)n1-c1ccc(Br)cn1,-1,-4,2,-1,-15,-18
COCCCNC(=O)c1c(N)n(Cc2ccco2)c2nc3ccccc3nc12,54*,3,x,5,-81,55*
O=C1c2ccccc2C(=O)N1Cc1nc2ccccc2c(=O)n1-c1cccnc1,0,-2,-1,1,73*,40
Cc1ccc(-c2ccc(=O)n(CC(=O)N3CCC4(CC3)OCCO4)n2)cc1,2,1,-3,-4,4,19
CCC(C(=O)Nc1ccc(Cl)cc1)N1CCCC1=O (stereo not given),4,x,x,x,x,x
CN(C)Cc1c[nH]c2ccccc12,5,x,x,x,x,x
CCN1CCN(Cc2cc(Br)cc(Br)c2O)CC1,2,78*,-1,1,-30,-5
O=C(O)C(Br)CBr (stereo not given),6,x,x,x,x,x

# Bioassay records: PubChem BioAssay, several laboratories
